Assay results from PubChem BioAssay.
“And” between values parts separate entries of the source, which are not always exact repeats. Equal values may be shown once. Records with an inconclusive call do not appear. The source made the active and inactive calls.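 How the source made its calls, unless noted: active means compounds whose cell count with miR-34 switched on is under 0.7 times the count with it off; inactive means the rest.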

What was measured:
[1] = hESC survival regulators, cell-based (AID 493140; call rule not given here;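 further: cells exposed to compounds for four days before counting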); details: human embryonic stem cell survival screen; stronger effect = higher value
[2] = liver-stage malaria parasite growth inhibition, primary screen, cell-based, HepG2, luciferase luminescence, HepG2 viability (AID 624349; in the data active means parasite load remaining mostly below about 12%, no sharp cut-off; inactive means mostly above about 10%;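 further: 100% = mean of DMSO negative control wells on the same plate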); details: P. berghei liver stage in HepG2, luciferase luminescence, concentration not given here; parasite load remaining: stronger effect = lower value; viability: measured here: HepG2 viability without parasites
[3] = stimulators of nuclear beta-catenin in C2C12, primary screen, imaging, WNT3A-conditioned medium, mouse C2C12, NPC library (AID 1117326; in the data active means nuclear beta-catenin stimulation mostly above about 4.2%, no sharp cut-off; inactive means mostly below about 10%); details: stronger effect = higher value
[4] = stimulators of insulin release from INS-1E, primary screen, cell-based, 5 mM glucose, NPC library (AID 1117329;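 active means compound raises insulin release from rat beta cells at 5 mM glucose, no numeric limit stated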); details: rat INS-1E insulin secretion, at 10 µM, stronger effect = higher value
[5] = growth inhibition of GSK3B-pretreated HCT116 cells – cell-based, CellTiter-Glo, 0.2 to 20 µM (AID 1117336;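 active means compounds lowering colon cancer cell viability after pretreatment blocking the GSK3B kinase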); details: HCT116 viability after GSK3B inhibitor, at 20 µM, stronger effect = higher value
[6] = inhibition of endothelial tube formation, primary screen, imaging, VEGF stimulated, CD31 staining, tube area, NPC library (AID 1117340;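 active means compound that reduces growth-factor-driven endothelial tube area in a mixed cell culture, no cutoff stated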); details: VEGF-stimulated ADSC/ECFC co-culture, at 10 µM, stronger effect = higher value
[7] = glucagon-like peptide 1 release enhancers, primary assay, NCI-H716 cell line, NPC library (AID 1117341;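 active means compound raises GLP1 secretion from the human gut endocrine cells, with no numeric limit stated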); details: NCI-H716 cells, at 10 µM, stronger effect = higher value
[8] = HCT116 colon cancer cell growth inhibition, primary screen, CellTiter-Glo luminescence, NPC library (AID 1117342;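 active means compounds that lower survival of HCT116 colon cancer cells in the luminescence readout, no numeric limit stated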); details: at 20 µM (top of the series)
[9] = CellTiter-Glo luminescent readout of SW480 viability loss, NPC library primary (AID 1117343;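 active means compounds that lower viability of the colon cancer cells in the luminescence readout, with no numeric limit stated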); details: CellTiter-Glo luminescence; at 20 µM (top of the series) unless noted
[10] = decreased DLD-1 cellular survival, CellTiter-Glo luminescent readout, NPC compound collection, primary HTS (AID 1117346;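 active means compounds that lower survival of DLD-1 colon cancer cells in the luminescence readout, no cutoff given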); details: DLD-1 viability, CellTiter-Glo luminescence; at 20 µM (top of the series)
[11] = sensitizers of A549 cells to miR-34 induction, primary screen, imaging, A549 dox-inducible miR-34, nuclei and caspase counts (AID 1347080); details: A549 miR-34 inducible, Hoechst nuclei count, 48 h
[12] = survival rescue of mitochondrial mutant cells in low glucose, primary screen, MELAS cybrids, Rieske KO mouse fibroblasts, CellTiter-Glo (AID 1508586;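 active means mean z-score across replicates of 1.96 or higher in either the MELAS or the Rieske mutant cell line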;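 further: z relative to plate mean and SD of compound and empty wells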)
[13] = target: NAD(+) hydrolase SARM1 (Homo sapiens) (UniProt Q6SZW1); test: SARM1 TIR NADase inhibitors, cell lysate, NAD-Glo luminescence (AID 1508614;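 active means compound whose remaining NAD level is above about 45 nM, limit read from the data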); details: SAM-TIR HEK293T lysate NADase, at 1 µM, stronger effect = higher value
Sequence of NAD(+) hydrolase SARM1 (Homo sapiens) (Q6SZW1 whole entry, looked up): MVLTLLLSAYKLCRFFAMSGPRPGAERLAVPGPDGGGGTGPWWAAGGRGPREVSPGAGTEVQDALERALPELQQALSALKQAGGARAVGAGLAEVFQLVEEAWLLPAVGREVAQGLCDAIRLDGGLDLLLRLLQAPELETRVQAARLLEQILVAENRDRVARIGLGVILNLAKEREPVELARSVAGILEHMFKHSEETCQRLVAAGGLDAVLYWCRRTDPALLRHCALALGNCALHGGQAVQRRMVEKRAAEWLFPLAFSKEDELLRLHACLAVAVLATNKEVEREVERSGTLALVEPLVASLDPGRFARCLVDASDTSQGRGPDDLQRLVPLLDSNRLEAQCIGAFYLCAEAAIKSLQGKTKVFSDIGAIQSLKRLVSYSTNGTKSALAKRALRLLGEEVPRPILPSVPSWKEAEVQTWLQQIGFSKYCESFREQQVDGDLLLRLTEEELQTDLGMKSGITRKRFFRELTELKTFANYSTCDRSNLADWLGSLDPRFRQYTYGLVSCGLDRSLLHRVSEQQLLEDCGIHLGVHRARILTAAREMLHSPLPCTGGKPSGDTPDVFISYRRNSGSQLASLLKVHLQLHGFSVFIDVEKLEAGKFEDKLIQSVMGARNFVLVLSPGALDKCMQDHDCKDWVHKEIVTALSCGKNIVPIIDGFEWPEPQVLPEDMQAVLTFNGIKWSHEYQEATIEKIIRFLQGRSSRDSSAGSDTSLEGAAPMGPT

[14] = target: ATP-dependent translocase ABCB1 (Homo sapiens) (UniProt P08183); test: MDR1 (ABCB1) efflux transporter inhibition, cell-based (AID 377; in the data active means fluorescence slope change above about 50%); details: MDR1-expressing cells, fluorescent substrate accumulation slope; stronger effect = higher value; concentration not given here
Sequence of ATP-dependent translocase ABCB1 (Homo sapiens) (P08183 whole entry, looked up, the tested form may be a part): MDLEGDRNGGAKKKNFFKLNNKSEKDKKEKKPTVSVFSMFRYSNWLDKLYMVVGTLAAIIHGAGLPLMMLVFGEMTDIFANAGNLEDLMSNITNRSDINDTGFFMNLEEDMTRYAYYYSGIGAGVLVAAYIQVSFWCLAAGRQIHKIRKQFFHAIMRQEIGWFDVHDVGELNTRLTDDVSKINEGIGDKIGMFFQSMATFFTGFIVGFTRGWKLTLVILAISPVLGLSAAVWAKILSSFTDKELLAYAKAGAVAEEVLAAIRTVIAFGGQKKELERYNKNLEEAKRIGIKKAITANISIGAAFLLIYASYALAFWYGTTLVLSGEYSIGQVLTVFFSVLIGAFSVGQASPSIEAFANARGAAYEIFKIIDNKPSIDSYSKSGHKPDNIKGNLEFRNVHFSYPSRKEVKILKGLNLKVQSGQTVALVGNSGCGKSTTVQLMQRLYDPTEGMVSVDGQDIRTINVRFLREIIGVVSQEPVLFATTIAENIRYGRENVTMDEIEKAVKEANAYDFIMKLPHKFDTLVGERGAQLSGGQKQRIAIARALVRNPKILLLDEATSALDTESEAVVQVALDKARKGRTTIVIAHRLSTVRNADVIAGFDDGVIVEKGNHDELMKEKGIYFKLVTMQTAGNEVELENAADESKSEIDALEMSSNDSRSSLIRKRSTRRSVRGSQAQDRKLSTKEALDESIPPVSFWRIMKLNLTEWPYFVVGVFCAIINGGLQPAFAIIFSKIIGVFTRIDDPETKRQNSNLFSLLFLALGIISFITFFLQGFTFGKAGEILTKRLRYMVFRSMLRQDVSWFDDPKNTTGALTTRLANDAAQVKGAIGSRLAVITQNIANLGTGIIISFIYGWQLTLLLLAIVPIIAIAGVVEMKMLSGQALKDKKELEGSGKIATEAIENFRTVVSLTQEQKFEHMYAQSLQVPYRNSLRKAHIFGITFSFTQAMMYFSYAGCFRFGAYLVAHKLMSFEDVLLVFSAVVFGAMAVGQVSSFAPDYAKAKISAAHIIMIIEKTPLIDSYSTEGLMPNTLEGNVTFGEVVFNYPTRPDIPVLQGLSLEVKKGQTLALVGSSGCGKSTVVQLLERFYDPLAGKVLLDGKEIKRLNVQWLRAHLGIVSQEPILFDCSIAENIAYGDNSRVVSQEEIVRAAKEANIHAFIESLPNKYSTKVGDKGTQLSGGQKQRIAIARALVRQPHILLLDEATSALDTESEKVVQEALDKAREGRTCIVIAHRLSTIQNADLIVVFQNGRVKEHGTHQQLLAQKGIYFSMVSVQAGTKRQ

[15] = target: Mitogen-activated protein kinase 7 (Homo sapiens) (UniProt Q13164); test: ERK5 transactivation activators in reporter cells, primary screen, cell-based, HTS (AID 1508626;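 active means luciferase signal above three times the same-plate solvent-only control wells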;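 further: luciferase driven by Gal4-ERK5 fusion binding five Gal4 sites before minimal TATA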); details: HeLa Gal4-ERK5 transactivation, 18 h, at 5 µM, stronger effect = higher value
Sequence of Mitogen-activated protein kinase 7 (Homo sapiens) (Q13164 whole entry, looked up, the tested form may be a part): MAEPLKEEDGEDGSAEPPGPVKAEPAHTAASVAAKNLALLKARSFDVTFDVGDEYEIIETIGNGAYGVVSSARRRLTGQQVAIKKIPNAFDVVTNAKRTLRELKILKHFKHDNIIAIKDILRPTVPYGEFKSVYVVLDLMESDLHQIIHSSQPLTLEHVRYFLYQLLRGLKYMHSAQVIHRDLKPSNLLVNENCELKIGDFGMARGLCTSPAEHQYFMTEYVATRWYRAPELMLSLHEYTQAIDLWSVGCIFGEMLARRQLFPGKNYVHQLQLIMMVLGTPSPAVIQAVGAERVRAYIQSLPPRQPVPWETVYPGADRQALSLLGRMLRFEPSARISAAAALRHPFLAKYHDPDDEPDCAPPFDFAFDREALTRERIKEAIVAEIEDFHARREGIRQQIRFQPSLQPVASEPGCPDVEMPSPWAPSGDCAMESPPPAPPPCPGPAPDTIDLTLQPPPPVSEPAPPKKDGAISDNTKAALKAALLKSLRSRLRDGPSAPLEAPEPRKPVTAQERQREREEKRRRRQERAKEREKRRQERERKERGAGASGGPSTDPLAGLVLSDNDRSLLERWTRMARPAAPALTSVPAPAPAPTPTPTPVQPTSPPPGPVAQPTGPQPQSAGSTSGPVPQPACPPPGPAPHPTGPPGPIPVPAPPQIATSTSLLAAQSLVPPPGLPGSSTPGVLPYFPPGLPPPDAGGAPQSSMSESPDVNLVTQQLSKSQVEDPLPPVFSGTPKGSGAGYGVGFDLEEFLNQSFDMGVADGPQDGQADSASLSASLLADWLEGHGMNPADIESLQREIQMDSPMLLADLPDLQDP

[16] = viability rescue of complex I mutant cybrids, primary screen, cell-based, galactose medium, ATP luminescence (AID 1645843;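 active means z-score of at least 1.8 in each of two replicates, scored against plate mean and spread of sample wells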;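 further: positive z means more ATP and so rescue of galactose-driven cybrid death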); details: complex I mutant cybrid cells, 72 h, stronger effect = higher value
[17] = stronger effect = lower value, cell number ratio, induced over uninduced
[18] = measured here: relative caspase fold change +Dox/-Dox
[19] = measured here: total cells with miR-34 induction, stronger effect = lower value
[20] = measured here: total cells without miR-34 induction
[21] = MELAS cybrid survival, CellTiter-Glo 48 h, stronger effect = higher value
[22] = Rieske KO mouse fibroblast survival, CellTiter-Glo 72 h

CC(=O)[C@H]1CC[C@H]2[C@@H]3C=CC4=CC(=O)CC[C@@]4(C)[C@@H]3CC[C@]12C
survival [1]: 6.67 (inactive) | parasite load remaining [2]: 84.3% (inactive) | viability [2]: 94.2% | nuclear beta-catenin stimulation ([3]; at 10 µM): 4.5% (inactive) | nuclear beta-catenin stimulation ([3]; stimulation, at 2 µM): 1.5% | insulin secretion stimulation [4]: -1.8% (inactive) | viability decrease [5]: 6.3% (inactive) | tube area decrease [6]: 4.8% (inactive) | GLP1 secretion stimulation [7]: 3.1% (inactive) | inhibition of viability [8]: 14.9% (inactive) | viability decrease (inhibition) [9]: 64.2% (active) | viability decrease (inhibition) [10]: 5.4% (inactive) | fold change [11, 17]: 0.855 (inactive) | fold change [11, 18]: 1.43 | cell count [11, 19]: 8320 | cell count [11, 20]: 9730 | z-score [12, 21]: 0.367 (inactive) | z-score [12, 22]: 0.105 | remaining NAD [13]: 10 nM (inactive)

Cc1ncc(C[n+]2csc(CCO)c2C)c(N)n1
fluorescence slope change [14]: 80.3% (active) | survival [1]: 12.6 (inactive) | parasite load remaining [2]: 161% (inactive) and 60.9% (inactive) | viability [2]: 98.2% and 74.9% | nuclear beta-catenin stimulation ([3]; at 10 µM): -1.9% (inactive) | nuclear beta-catenin stimulation ([3]; stimulation, at 2 µM): -0.8% | insulin secretion stimulation [4]: 3.8% (inactive) | viability decrease [5]: -12.9% (inactive) | tube area decrease [6]: -6.7% (inactive) | GLP1 secretion stimulation [7]: -1.3% (inactive) | inhibition of viability [8]: 5% (inactive) | viability decrease (inhibition) [9]: 7.9% (inactive) | viability decrease (inhibition) [10]: 1.8% (inactive) | fold change [11, 17]: 0.836 (inactive) | fold change [11, 18]: 1.04 | cell count [11, 19]: 8780 | cell count [11, 20]: 10500 | z-score [12, 21]: 0.823 (inactive) | z-score [12, 22]: 0.201 | remaining NAD [13]: 10 nM (inactive) | luciferase signal [15]: 44 AU (inactive)

COc1ccc(C=CC(=O)Nc2ccccc2C(=O)O)cc1OC
nuclear beta-catenin stimulation ([3]; at 10 µM): -1.3% (inactive) | nuclear beta-catenin stimulation ([3]; stimulation, at 2 µM): 2.1% | insulin secretion stimulation [4]: 0.9% (inactive) | viability decrease [5]: 4.3% (inactive) | tube area decrease [6]: -1.3% (inactive) | GLP1 secretion stimulation [7]: -5.7% (inactive) | inhibition of viability [8]: -5.8% (inactive) | viability decrease (inhibition) [9]: 4.8% (inactive) | viability decrease (inhibition) [10]: -29.2% (inactive) | fold change [11, 17]: 0.906 (inactive) and 0.975 (inactive) | fold change [11, 18]: 1.48 and 0.856 | cell count [11, 19]: 9440 and 8000 | cell count [11, 20]: 10400 and 8210 | z-score [12, 21]: -0.386 (inactive) | z-score [12, 22]: 0.573 | z-score [16]: 0.955 (inactive)

CC(=O)N(CC(O)CO)c1c(I)c(C(=O)NCC(O)CO)c(I)c(C(=O)NCC(O)CO)c1I (stereo unspecified)
survival [1]: 14.3 (inactive) | parasite load remaining [2]: 114% (inactive) and 69.4% (inactive) | viability [2]: 108% and 73.4% | nuclear beta-catenin stimulation ([3]; at 10 µM): -2.4% (inactive) | nuclear beta-catenin stimulation ([3]; stimulation, at 2 µM): -1.5% | insulin secretion stimulation [4]: 7% (inactive) | viability decrease [5]: -5% (inactive) | tube area decrease [6]: 1.5% (inactive) | GLP1 secretion stimulation [7]: -5.6% (inactive) | inhibition of viability [8]: 4.5% (inactive) | viability decrease (inhibition) [9]: 4.9% (inactive) | viability decrease (inhibition) [10]: 0.4% (inactive) | fold change [11, 17]: 0.842 (inactive) | fold change [11, 18]: 1.09 | cell count [11, 19]: 8930 | cell count [11, 20]: 10600 | z-score [12, 21]: 0.412 (inactive) | z-score [12, 22]: -0.115 | remaining NAD [13]: 10 nM (inactive)

COc1nccnc1NS(=O)(=O)c1ccc(N)cc1
nuclear beta-catenin stimulation ([3]; at 10 µM): 1.5% (inactive) | nuclear beta-catenin stimulation ([3]; stimulation, at 2 µM): 3.9% | insulin secretion stimulation [4]: 1.7% (inactive) | viability decrease [5]: 3.6% (inactive) | tube area decrease [6]: 2.9% (inactive) | GLP1 secretion stimulation [7]: 2.7% (inactive) | inhibition of viability [8]: 6.8% (inactive) | viability decrease (inhibition) [9]: -1.3% (inactive) | viability decrease (inhibition) [10]: -5.6% (inactive) | fold change [11, 17]: 0.87 (inactive) | fold change [11, 18]: 0.163 | cell count [11, 19]: 9240 | cell count [11, 20]: 10600 | z-score [12, 21]: 0.483 (inactive) | z-score [12, 22]: -0.166 | z-score [16]: -0.33 (inactive)

C[C@H](NCCc1ccc(O)cc1)[C@H](O)c1ccc(O)cc1
fluorescence slope change [14]: 27.4% (inactive) | survival [1]: 5.58 (inactive) | parasite load remaining [2]: 80.4% (inactive) and 86.8% (inactive) | viability [2]: 111% and 73.3% | nuclear beta-catenin stimulation ([3]; at 10 µM): -1.4% (inactive) | nuclear beta-catenin stimulation ([3]; stimulation, at 2 µM): -0.2% | insulin secretion stimulation [4]: 4.3% (inactive) | viability decrease [5]: -8.6% (inactive) | tube area decrease [6]: 5.1% (inactive) | GLP1 secretion stimulation [7]: -4.3% (inactive) | inhibition of viability [8]: 4.7% (inactive) | viability decrease (inhibition) [9]: 0.4% (inactive) | viability decrease (inhibition) [10]: -16.7% (inactive) | fold change [11, 17]: 0.881 (inactive) and 0.9 (inactive) | fold change [11, 18]: 1.49 and 0.723 | cell count [11, 19]: 8830 and 9090 | cell count [11, 20]: 10000 and 10100 | z-score [12, 21]: -0.276 (inactive) and 0.441 (inactive) | z-score [12, 22]: -0.155 and 0.32 | luciferase signal [15]: 96 AU (inactive)

CC1=C(C(=O)OC(C)C)C(c2cccc([N+](=O)[O-])c2)C(C(=O)OC2CN(C(c3ccccc3)c3ccccc3)C2)=C(N)N1 (stereo unspecified)
nuclear beta-catenin stimulation ([3]; at 10 µM): -2% (inactive) | nuclear beta-catenin stimulation ([3]; stimulation, at 2 µM): 2.2% | insulin secretion stimulation [4]: 5.2% (inactive) | viability decrease [5]: 111% (active) | tube area decrease [6]: 109% (active) | GLP1 secretion stimulation [7]: 40.3% (active) | inhibition of viability [8]: 113% (active) | viability decrease (inhibition) [9]: 133% (active) | viability decrease (inhibition) [10]: 102% (active) | fold change [11, 17]: 0.933 (inactive) | fold change [11, 18]: 0.636 | cell count [11, 19]: 7560 | cell count [11, 20]: 8100 | z-score [12, 21]: -0.296 (inactive) | z-score [12, 22]: -0.252

C#C[C@]1(OC(C)=O)CC[C@H]2[C@@H]3CCC4=C[C@@H](OC(C)=O)CC[C@@H]4[C@H]3CC[C@@]21C
survival [1]: 3.67 (inactive) | parasite load remaining [2]: 82.1% (inactive) | viability [2]: 93.8% | nuclear beta-catenin stimulation ([3]; at 10 µM): 4.6% (inactive) | nuclear beta-catenin stimulation ([3]; stimulation, at 2 µM): 2.1% | insulin secretion stimulation [4]: 0.1% (inactive) | viability decrease [5]: -55.2% (inactive) | tube area decrease [6]: -2.9% (inactive) | GLP1 secretion stimulation [7]: -2.3% (inactive) | inhibition of viability [8]: 45% (inactive) | viability decrease (inhibition) [9]: 80.6% (active) | viability decrease (inhibition) [10]: 64.6% (active) | fold change [11, 17]: 0.877 (inactive) | fold change [11, 18]: 1.09 | cell count [11, 19]: 9000 | cell count [11, 20]: 10300 | z-score [12, 21]: -0.135 (inactive) | z-score [12, 22]: 0.556 | remaining NAD [13]: 10 nM (inactive) | luciferase signal [15]: 64 AU (inactive)

CC(C=CC=C(C)C=CC1=C(C)CCCC1(C)C)=CC=CC=C(C)C=CC=C(C)C=CC1=C(C)CCCC1(C)C
nuclear beta-catenin stimulation ([3]; at 10 µM): 1.5% (inactive) | nuclear beta-catenin stimulation ([3]; stimulation, at 2 µM): 1.5% | insulin secretion stimulation [4]: 3.2% (inactive) | viability decrease [5]: -39.2% (inactive) | tube area decrease [6]: 5.4% (inactive) | GLP1 secretion stimulation [7]: 5.7% (inactive) | inhibition of viability [8]: 1.37% (inactive) | viability decrease (inhibition) [9]: 19.1% (inactive) | viability decrease (inhibition) [10]: 3.2% (inactive) | fold change [11, 17]: 0.877 (inactive) | fold change [11, 18]: 0.984 | cell count [11, 19]: 7760 | cell count [11, 20]: 8840 | z-score [12, 21]: -0.304 (inactive) | z-score [12, 22]: 0.553
